TDP1 cell noCPT: qHTS for Inhibitors of human tyrosyl-DNA phosphodiesterase 1 (TDP1): qHTS in cells in absence of CPT; DT40 Tdp1-/- hTDP1 cells, no CPT, ATP luminescence, 48 h; Potency, µM (titrated, usually from 46.2 µM), actives largely listed as inhibitors; 420,000 compounds, 15% hits; AID 686978, 2013; also: nearly all actives have a fitted effect of over 55% in size
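Stably hTDP1-transfected Tdp1-null chicken DT40 cells were treated with library compounds minus camptothecin and grown for at least 48 hr at 37 °C, after which cellular ATP was quantified by luminescence.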
TDP1 cell CPT: growth inhibition of DT40 Tdp1-/-;hTDP1 cells with camptothecin (screen for TDP1 inhibitors); chicken DT40 Tdp1-/-;hTDP1 cells + 20 nM CPT, ATP luminescence, 48 h; Potency, µM (doses to about 46.2 µM), hits mostly inhibitors; 420,000 compounds, 12% hits; AID 686979; also: nearly all actives have a fitted effect of over 55% in size
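Cell growth measured by CellTiter-Glo luminescence after a minimum 48 h, 37 C compound exposure with 20 nM CPT in Tdp1-knockout DT40 cells stably expressing hTDP1, seeded 400/well; qHTS titration format.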
HT1080 IDH1KD tx: toxicity to HT-1080 IDH1 knockdown cells (counter line) | HT-1080 IDH1 knockdown viability, ATP luminescence, 48 h | Potency, µM (highest dose often 46.1 µM), most hits filed as cytotoxic | 360,000 compounds, 2% hits
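Luminescent ATP read-out (CellTiter-Glo, 10 min at room temperature) after 48 h compound exposure at 37 °C gave viability of IDH1-knockdown HT-1080 cells. Activity was normalised to DMSO and cell-free wells, then fitted as concentration-response curves.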
HT1080-NT tox: kills 2HG-producing HT-1080-NT fibrosarcoma cells; HT-1080-NT fibrosarcoma viability, CellTiter-Glo ATP luminescence, 48 h; Potency, µM (titrated, usually from 46.1 µM), usual class: cytotoxic; 360,000 compounds, 1.6% hits;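 also: NT is the 2HG producing partner of a matched IDH1 knockdown line; nearly all actives have a fitted effect of over 55% in size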
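Toxicity toward the 2HG-producing NT line was scored as %Activity, normalised to DMSO and no-cell wells, from CellTiter-Glo luminescence after 48 hours' treatment.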
IL1B secr inh: inflammasome signaling inhibition, IL-1 beta readout. 360,000 compounds, 4.7% hits. activity change, % at 57.5 µM. AID 743279. THP-1 LPS/ATP IL-1B secretion, AlphaLISA, 16 h; stronger effect = lower value; in the data active = activity change below about -50%; inconclusive = mostly about -30% to -49%
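THP-1 cells pretreated 1 hr with compounds (up to 57.5 uM final), then stimulated with LPS (250 ng/mL final) plus ATP (1.25 mM final); secreted IL-1B measured by AlphaLISA after 16 hr, decreased signal indicating inhibition.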
Each line names hits and unclear results; the compound was inactive in the other large screens. Compounds with a hit are over-represented: about 19% of the library has one in this group of screens. Unless noted, calls follow the shape of the dose curve; as a rule, active = well fitted curve in the direction sought with a large enough effect; inconclusive = small, poorly fitted or top-dose-only effect, or another doubt; inactive = no such curve, though single readings can be large; an effect the other way counts as inactive or inconclusive.

CCOc1cc(C(=O)NCc2ccc(-c3nc4ccccc4o3)cc2)cc(OCC)c1OCC	TDP1 cell noCPT inconclusive, TDP1 cell CPT inconclusive
O=C(Cn1cncn1)N/N=C/c1ccccc1O	TDP1 cell noCPT 13µM, TDP1 cell CPT 15µM
COc1ccc(S(=O)(=O)Nc2ccc3c(c2)n(C)c(=O)n3C)cc1F	TDP1 cell noCPT inconclusive, TDP1 cell CPT 23µM, HT1080-NT tox inconclusive
O=C1CCCC/C=C\C[C@H](CC(=O)N(CCO)Cc2ccccc2)C(=O)NC[C@H](c2ccccc2)O1	TDP1 cell noCPT inconclusive, TDP1 cell CPT inconclusive
CC(=O)N1CCCc2cc(S(=O)(=O)N3CCCC(C(=O)Nc4ccc(C)cc4C)C3)ccc21 (stereo not given)	TDP1 cell noCPT inconclusive
CCC(=O)N1CCc2cc(S(=O)(=O)CCC(=O)N3CCN(c4ccccc4Cl)CC3)ccc21	TDP1 cell noCPT inconclusive, TDP1 cell CPT 18µM (no result: HT1080 IDH1KD tx, HT1080-NT tox, IL1B secr inh)
COC(=O)c1ccc(C(=O)OC)c(NC(=O)CN2CCN(c3ccccc3OC)CC2)c1	TDP1 cell noCPT 26µM, TDP1 cell CPT inconclusive
COc1ccc(C(C(=O)NC(C)C)N(C(=O)CCC(=O)Nc2nccs2)c2ccccc2F)cc1 (stereo not given)	TDP1 cell noCPT inconclusive, TDP1 cell CPT inconclusive
COc1cc(Cl)c(NC(=O)c2cc(CN3CCCC3)on2)c(OC)c1	none (no result: HT1080 IDH1KD tx, HT1080-NT tox, IL1B secr inh)
Cc1ccc(NC(=S)N2CCCC(CO)C2)c(C)c1 (stereo not given)	none
COc1cc(OC)cc(-c2nc(-c3ccccc3OC)no2)c1	TDP1 cell noCPT inconclusive, TDP1 cell CPT inconclusive
COc1ccc(CCn2c(=S)[nH]c3cc(C(=O)NCc4ccco4)ccc3c2=O)cc1OC	TDP1 cell noCPT 16µM, TDP1 cell CPT 21µM, HT1080-NT tox inconclusive
CCOc1ccc(CSCCNC(=S)Nc2ccc(OC)cc2)cc1	TDP1 cell noCPT 23µM, TDP1 cell CPT inconclusive, HT1080-NT tox inconclusive
C=CCNc1n[nH]c(=S)s1	TDP1 cell noCPT 2.6µM, TDP1 cell CPT 5.2µM
CN1CCN(c2ccccc2NC(=O)c2ccc([N+](=O)[O-])o2)CC1	TDP1 cell noCPT 9.2µM, TDP1 cell CPT 7.3µM
O=c1c([N+](=O)[O-])c(NC2CCCCC2)c2ccccc2n1-c1ccccc1	TDP1 cell noCPT inconclusive, TDP1 cell CPT 16µM
CCCn1nc(C(=O)Nc2cccc(S(=O)(=O)N3CCOCC3)c2)c2ccccc2c1=O	TDP1 cell noCPT 26µM, TDP1 cell CPT inconclusive, IL1B secr inh inconclusive
O=C(Oc1cccc2ccccc12)C1CC1	none
CCCN1CCC(N2CCN(c3cccc(C(F)(F)F)c3)CC2)CC1	TDP1 cell noCPT 21µM, TDP1 cell CPT 23µM, HT1080-NT tox inconclusive
Cc1cc(C)nc(SCc2ccc(C(=O)N/N=C/c3ccc(C(=O)O)cc3)cc2)n1	none
CC(=O)Nc1ccc(/C=C2\CCc3ccccc3C2=O)cc1	HT1080 IDH1KD tx inconclusive, HT1080-NT tox 23µM, IL1B secr inh -96
Cc1ccn2c(c1)nc(=O)c1cc(S(=O)(=O)N3CCOCC3)ccc12	none
O=C(Cc1ccc2c(c1)OCCO2)N1CCN(c2ccccc2)CC1	TDP1 cell noCPT inconclusive
CCCN(CCC)S(=O)(=O)c1ccc(C(=O)Nc2nc3c(s2)CCc2ccccc2-3)cc1	TDP1 cell noCPT 15µM, TDP1 cell CPT 16µM, HT1080 IDH1KD tx inconclusive, HT1080-NT tox 18µM
COc1ccc(CCNC(=O)Cc2ccccc2)cc1OC	none
COc1ccc(Cl)cc1NC(=O)NN1CCN(C)CC1	none
CCOC(=O)C1CCN(S(=O)(=O)CCNC(=O)c2cccc(OC)c2)CC1	none
CC(C)(C)c1ccc(C2(C)NC(=O)N(CC(=O)NC3CCS(=O)(=O)C3)C2=O)cc1 (stereo not given)	none
O=C(OCc1cnc(Cl)s1)c1ccccc1Cl	none
C=CCNc1nc2c(c(=O)n(C)c(=O)n2C)n1CCCCCC	TDP1 cell noCPT 1.6µM, TDP1 cell CPT 3.3µM
Cc1ccc(O)c(C(=O)CC(=O)c2ccc(C(C)(C)C)cc2)c1	TDP1 cell noCPT 4.6µM, TDP1 cell CPT 7.3µM

Bioassay records deposited in PubChem BioAssay by National Center for Advancing Translational Sciences (NCATS).
